Our source for the Inhibition values is ChEMBL document CHEMBL1157539, “Thousands of chemical starting points for antimalarial lead identification” (Nature, 2010).

In the experiment the test system is HepG2. Briefly: GSK_TCMDC: Percent inhibition of human HepG2 cell line. Test compounds present at 10uM. In kind it is functional.
As to `CC(=O)c1cccc2cc(C(=O)NC3CCC(CCN4CCc5ccc(C#N)cc5C4)CC3)[nH]c12.Cl` (stereo not given), the Inhibition was found to be 12%.

In the case of `COc1ccc2nccc([C@H](O)CN3CCC(NCc4nc5cccc(F)c5[nH]4)CC3)c2c1.O=C(O)C(=O)O`, the Inhibition is reported as 0%.

Take `CCc1cccc(-n2c(=O)c3cccnc3n2CC(=O)NCc2ccccc2Cl)c1`: the Inhibition is 25%.

In the case of `CCCOc1cc(OCCC)cc(-c2cc(=O)c3ccccc3[nH]2)c1`, the Inhibition is listed as 33%.

Take `Cc1cccc(-c2nn(-c3ccccc3)c3[nH]c(=O)c(CNC4CCCC4)cc23)c1`: the Inhibition is listed as 18%.

For `Cn1ncc2ccc(Nc3nccc(-c4ccc5c(c4)c(N)nn5C)n3)cc21`, the Inhibition stood at 48%.

In the case of `O=C(NCCN1CCC(c2ncc(-c3ccccc3)o2)CC1)c1ccc(NC(=O)c2ccc(Cl)cc2)cc1`, the Inhibition is on record as 32%.

With `Br.NCC(=O)NC12CC3CC(CC(C3)C1)C2`, the Inhibition was determined as 15%.

`CCC(C)CN1CCCN(c2ccc(NC(=O)c3cccs3)cc2)CC1.O=C(O)C(F)(F)F` (stereo not given): the Inhibition was determined as 4%.

With `Cc1c(-c2cccc(CNCCc3ccc(Cl)cc3)c2)cnc(N)c1C.Cl`, the Inhibition was determined as 9%.

In the case of `CN(C)CCCOC(=O)c1cc2cc(-c3ccccc3)ccc2n1S(=O)(=O)Cc1ccccc1.Cl`, the Inhibition was 13%.

Turning to `O=C(Nc1ccc(C(F)(F)F)cc1)c1cccc(S(=O)(=O)NCC2CCCN(CC3CCCCC3)C2)c1.O=C(O)C(F)(F)F` (stereo not given), the Inhibition is listed as 27%.

Turning to `CCN(CCCN1CCCCC1)c1cc(C)nc(Nc2ccc(C)cc2C)n1.O=C(O)C(F)(F)F`, the Inhibition was found to be 33%.

With `CS(=O)(=O)Nc1cccc(-c2cnc3[nH]cc(-c4ccc(C(=O)O)cc4)c3c2)c1`, the Inhibition stood at 0%.

`Cl.N#Cc1ccc2c(c1)CCN(CCC1CCC(NC(=O)c3cc4ccc(Cl)cc4[nH]3)CC1)C2` (stereo not given) came in with an Inhibition of 5%.

By Inhibition is commonly meant the drop in the measured response relative to a control, in per cent. A lower Inhibition goes with little suppression.
